Screening data as filed in PubChem.
Only a selection was taken, and hits are over-represented in it overall.
Pf Dd2 growth = blocks in vitro growth of P. falciparum Dd2. P. falciparum Dd2 growth, SYBR Green, 72 h. Potency, µM (highest dose often 28.9 µM), hits mostly inhibitors. 120,000 compounds, 4.3% hits; active = well fitted inhibition curve with a large enough effect; note: nearly all actives have a fitted effect of over 65% in size
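Infected erythrocytes (Dd2, 0.3% parasitemia, 2.5% hematocrit final) are added to compound in RPMI-1640/Albumax II medium, grown 72 h at 37C in low oxygen, then lysed with saponin/Triton-X containing SYBR Green and read by fluorescence.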
Each line names hits and unclear results; the compound was inactive in the other large screens.

O=C(NCC1(COc2ccc(C(F)(F)F)cn2)C[C@@H](O)[C@@H](O)C1)C1CC1 (stereo partly drawn)	none
Cc1cccc(N(C)C(=O)Cn2c(=O)n(-c3cccc(C)c3)c(=O)c3c2cc(C)n3C)c1	none
COc1ccccc1CNC(=O)c1ccc2c(c1)N(Cc1cccc(C)c1)C(=O)c1ccccc1S2(=O)=O	none
Cc1c(Cl)cccc1NC(=O)Cn1c(=O)n(Cc2nc(-c3ccccc3)no2)c(=O)c2cc3c(cc21)OCO3	none
COc1ccc(CNC(=O)Cc2c(C)c3cc4c(C)coc4c(C)c3oc2=O)cc1	none
CCOC(=O)C1(Cc2ccc(Cl)cc2)CCN(C(=O)c2ccc(C)s2)CC1	none
Fc1ccc(OC2CN(Cc3cccc4ccccc34)C2)cc1F	none
O=C(NCc1ccc(F)cc1)N1CC(c2nnc(-c3ccncc3)o2)C2(CCOCC2)C1 (stereo not drawn)	none
CC(C)c1nc2ccc(C(=O)NCCCN3CCN(c4cccc(Cl)c4)CC3)cc2o1	none
Cc1ccc(-n2ncc(C(=O)Nc3ccc(C)c(F)c3)c2C2CCN(C(=O)OC(C)(C)C)CC2)cc1C	none
COc1ccc(CCNC(=O)c2c(C)noc2-c2cccs2)cc1	none
O=C(NC1CCCc2c1[nH]c1ccccc21)c1n[nH]c2c1CCCC2 (stereo not drawn)	none
O=C(c1nnn2c1COC(c1ccccc1)C2)N1CCN(C(=O)C2(c3ccccc3)CC2)CC1 (stereo not drawn)	none
Cn1cc(CNCC2(COc3ccc(C(F)(F)F)cn3)C[C@@H](O)[C@@H](O)C2)cn1 (stereo partly drawn)	none
COc1cccc(-c2cc(-c3c(C)noc3C)c3cncn3c2)c1	Pf Dd2 growth 5.62µM
CCCNC(=O)N(C1CCOCC1)C1CCN(C(=O)Cc2ccccc2F)CC1	none
Cc1noc(-c2cn(C3CCN(C(=O)c4ccc(OC(F)(F)F)cc4)CC3)nn2)n1	none
CNCc1cn(C2CCN(Cc3c(OC)ccc(F)c3F)CC2)nn1	none
CN1CCN(c2ccc3ncc(Nc4ccc(OC(F)(F)F)cc4)n3n2)CC1	Pf Dd2 growth 3.5µM
Cn1ccnc1CN1CCN(CC2(O)CNCCOC2)CC1 (stereo not drawn)	none
COCC(=O)NC[C@H]1OC[C@@H](NCc2ccc(C)cc2)[C@@H]1O	none
COCC(=O)N[C@@H]1CN(S(C)(=O)=O)CC[C@@H]1c1nc(C)no1	none
CCc1noc(-c2ccn3c(CNC(=O)c4ccccn4)nnc3c2)n1	none
CCOC(=O)c1cccc(NC(=O)c2c(C)oc3ccn(Cc4ccc(F)cc4)c(=O)c23)c1	none
Cn1cccc1C(=O)N1CC(c2nc(CCOCC3CCCC3)no2)C1	none
COc1ccc(-c2ccnc3nc(C4CC4)nn23)c(F)c1	none
COc1ccc(NCc2cccn2-c2nnc(N3CCC(C)CC3)s2)c(OC)c1	Pf Dd2 growth 11µM
COc1cccc(CN2CC[C@H](c3nc4ccccc4[nH]3)C2)c1	none
O=Cc1cccc(-c2ccc(F)cc2F)c1	none
CSc1ccc(-c2nc(CN3CCOC(CCO)C3)c(C)o2)cc1 (stereo not drawn)	none
CCc1cn(C[C@H](NC(=O)c2ccco2)C(=O)O)c(=O)[nH]c1=O	none
C#CC(C)(C)NS(=O)(=O)c1cc(-c2nnc(Nc3ccc(C)cc3)c3ccccc23)ccc1C	Pf Dd2 growth 5µM
CC1=C(C(=O)OC(C)C)C(c2ccccc2C)N2C(CC(=O)NC3CC3)=CSC2=N1 (stereo not drawn)	Pf Dd2 growth 7.9µM
CCN(CC)C(=O)c1cc2c(s1)CCC(C(=O)Nc1ccc(OC)c(F)c1)C2 (stereo not drawn)	none
CCOC(=O)c1cc(-c2ccccc2)n(CCC(=O)Nc2ccc(C)cc2Cl)c1C	none
COc1ccccc1CC(=O)N1CC[C@@H](NC(=O)c2cnccn2)[C@H](O)C1	none
O=C(Cc1ccc(F)cc1)NCc1nnc2cc(-c3nc(C4CC4)no3)ccn12	Pf Dd2 growth 4.5µM
CCS(=O)(=O)N1CCCCCCNC(=O)[C@@H]2C[C@@H](C(=O)N3CCN(c4ccccn4)CC3)C[C@@H]21	none
CCc1ccc(OCC2c3cc(OC)c(OC)cc3CCN2C(=O)c2ccc(S(=O)(=O)N3CCCC3)cc2)cc1 (stereo not drawn)	Pf Dd2 growth 11.2µM
O=C(NCc1ccc(Cl)cc1)C1CCCN(c2cnn(Cc3ccccc3)c(=O)c2)C1 (stereo not drawn)	Pf Dd2 growth 11.2µM
Cc1nc(N2CCN(C(=O)c3ccc(F)cc3Cl)CC2)cc(C(F)(F)F)n1	none
Cc1ccsc1C(=O)N1CCCC(c2noc(COc3ccccc3)n2)C1 (stereo not drawn)	none
CCc1cc(=O)n(CC(=O)Nc2cc(OC)c(OC)c(OC)c2)c(-c2ccccc2)n1	Pf Dd2 growth 11.2µM
COCCNC(=O)c1cc(-c2ccc(OC)cc2)nc2onc(C3CCNC3)c12 (stereo not drawn)	none
O=C(c1cccc2nccnc12)N1CCC2(CC1)CC(N1CCCC1)CCO2 (stereo not drawn)	none
CCc1nc(NC(=O)C2c3ccccc3C(=O)N(CCOC)C23CCCC3)sc1C (stereo not drawn)	Pf Dd2 growth 2µM
COc1ccc(OC)c(CNC(=O)c2ccc3c(c2)N(S(C)(=O)=O)CC3)c1	none
COc1ccc(C2C=C(c3ccccc3)Nc3nc(NC(=O)/C=C/c4ccccc4OC)nn32)cc1 (stereo not drawn)	Pf Dd2 growth 10µM
COc1cccc(C(=O)NCCn2ccn3nc(-c4ccc(C)cc4C)cc3c2=O)c1OC	none
